Set-up in all cases: scale not given: direction of the effect not stated beside the values
Experiment [1] has as its target Protein translocase subunit SecA (Escherichia coli (strain K12)) (UniProt P10408). Description: Assay to Identify E. coli SecA ATPase Inhibitors. The conditions noted are these: 30 µM. The experiment is classed as functional.
Experiment [2] concerns the target T1, Ubiquitin-activating enzyme e1, putative (Leishmania donovani (strain BPK282A1)) (UniProt E9BSI1).
T1 sequence (whole entry): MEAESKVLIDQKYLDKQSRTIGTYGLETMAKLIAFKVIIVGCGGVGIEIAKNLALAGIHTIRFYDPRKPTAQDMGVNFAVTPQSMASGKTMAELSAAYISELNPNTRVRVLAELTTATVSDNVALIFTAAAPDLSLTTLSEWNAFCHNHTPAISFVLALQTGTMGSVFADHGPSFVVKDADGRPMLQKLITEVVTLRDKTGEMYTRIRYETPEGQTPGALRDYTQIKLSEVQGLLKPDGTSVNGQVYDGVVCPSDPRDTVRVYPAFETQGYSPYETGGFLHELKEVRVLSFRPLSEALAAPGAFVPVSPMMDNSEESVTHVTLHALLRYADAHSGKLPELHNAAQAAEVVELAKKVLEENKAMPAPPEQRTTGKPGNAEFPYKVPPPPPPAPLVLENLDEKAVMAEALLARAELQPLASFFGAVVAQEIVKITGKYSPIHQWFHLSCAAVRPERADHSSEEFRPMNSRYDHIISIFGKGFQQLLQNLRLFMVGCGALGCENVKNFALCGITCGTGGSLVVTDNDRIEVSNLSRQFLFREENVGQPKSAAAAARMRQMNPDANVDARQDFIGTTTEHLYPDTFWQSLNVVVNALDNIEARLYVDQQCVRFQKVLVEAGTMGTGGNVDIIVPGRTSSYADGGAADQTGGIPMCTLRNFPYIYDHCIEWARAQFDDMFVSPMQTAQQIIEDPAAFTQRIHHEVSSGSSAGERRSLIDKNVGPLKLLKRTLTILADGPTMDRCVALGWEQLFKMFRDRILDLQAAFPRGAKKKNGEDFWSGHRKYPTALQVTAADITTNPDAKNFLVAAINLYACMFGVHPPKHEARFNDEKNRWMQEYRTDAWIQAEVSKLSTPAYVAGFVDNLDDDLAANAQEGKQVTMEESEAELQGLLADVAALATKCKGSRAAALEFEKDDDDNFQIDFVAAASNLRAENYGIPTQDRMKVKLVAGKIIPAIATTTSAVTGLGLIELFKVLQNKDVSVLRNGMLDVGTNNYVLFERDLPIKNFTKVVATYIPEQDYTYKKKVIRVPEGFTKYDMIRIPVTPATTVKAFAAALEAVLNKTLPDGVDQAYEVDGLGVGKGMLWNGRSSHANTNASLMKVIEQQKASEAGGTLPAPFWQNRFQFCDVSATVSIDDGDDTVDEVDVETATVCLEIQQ
Nature of the experiment: Leishmania donovani Ubiquitin Activating Enzyme (LdE1). The experiment is classed as functional. The conditions noted are these: 30 µM.

The target of experiment [3] is AMP-activated protein kinase, AMPK (Homo sapiens) (UniProt P54646+O43741+P54619+Q9UGJ0+Q9Y478+Q13131+Q9UGI9). Nature of the experiment: AMP-dependent Kinase enzyme assay. An in vitro enzyme assay that detects ADP turnover that is directly proportional to AMPK activity. This uses naive AMPK that is activated during the assay with MK-8722. Conditions: 30 µM. The class given is functional.

Experiment [4] has as its target Sialic acid-binding Ig-like lectin 9 (Homo sapiens) (UniProt Q9Y336). Nature of the experiment: Hs-Siglec9 ALPHAscreen SOP 20170721. Conditions: 10 µM. Background: Bead proximity is the source of the signal in Alpha formats.
The subject of another experiment is Trypanosoma cruzi. Description: Trypanosoma cruzi phosphomannomutase and mannose-1-phosphate guanylyltransferase assay. The experiment is classed as functional. Conditions: 10 µM.
Experiment [5] deals with T2, Arginase-2, mitochondrial (Homo sapiens) (UniProt P78540).
T2 sequence (whole entry): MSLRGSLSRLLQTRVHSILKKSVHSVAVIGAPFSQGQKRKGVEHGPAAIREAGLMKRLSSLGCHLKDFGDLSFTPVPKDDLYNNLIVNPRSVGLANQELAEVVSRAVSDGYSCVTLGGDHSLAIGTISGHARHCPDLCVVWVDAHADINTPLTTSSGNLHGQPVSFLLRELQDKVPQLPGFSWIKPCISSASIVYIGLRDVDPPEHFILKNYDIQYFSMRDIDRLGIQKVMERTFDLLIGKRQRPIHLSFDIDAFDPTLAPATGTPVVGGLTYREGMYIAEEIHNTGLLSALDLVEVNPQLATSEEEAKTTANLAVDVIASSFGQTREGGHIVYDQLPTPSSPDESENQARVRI
Nature of the experiment: in vitro enzyme assay to detect the production of urea directly proportional to the activity of Arginase II. Note: in the data most compounds retested in dose-response had high values. The conditions noted are these: 33.3 µM. The experiment is classed as functional.

For experiment [6], the target named is T3, Proteasome subunit beta (Trypanosoma cruzi) (UniProt O96673).
T3 sequence (whole entry): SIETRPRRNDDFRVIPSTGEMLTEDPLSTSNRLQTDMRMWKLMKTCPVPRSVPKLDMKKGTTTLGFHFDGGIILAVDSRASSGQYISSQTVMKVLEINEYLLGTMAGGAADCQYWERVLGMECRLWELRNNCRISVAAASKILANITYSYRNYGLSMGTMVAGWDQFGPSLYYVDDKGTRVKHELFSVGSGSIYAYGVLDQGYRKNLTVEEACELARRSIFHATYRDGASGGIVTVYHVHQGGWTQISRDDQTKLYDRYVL
Nature of the experiment: Trypanosoma cruzi proteasome chymotrypsin-like activity (TcProtChymo) assay. Note: in the data most compounds retested in dose-response had high values. Conditions: 9.37 µM. The experiment is classed as functional.

For a further experiment, the species on record is Homo sapiens. Description: To identify inhibition of the IFN signalling (Jak-Stat) pathway via expression of an eGFP reporter gene under the control of an IFN-stimulated response element (ISRE) containing MxA promoter. The conditions noted are these: 30 µM. The experiment is classed as functional. For orientation: A reporter such as luciferase makes a cellular process visible.

For experiment [7], the target named is T4, Tyrosyl-tRNA synthetase, putative (Trypanosoma cruzi (strain CL Brener)) (UniProt Q4DSP6).
T4 sequence (whole entry): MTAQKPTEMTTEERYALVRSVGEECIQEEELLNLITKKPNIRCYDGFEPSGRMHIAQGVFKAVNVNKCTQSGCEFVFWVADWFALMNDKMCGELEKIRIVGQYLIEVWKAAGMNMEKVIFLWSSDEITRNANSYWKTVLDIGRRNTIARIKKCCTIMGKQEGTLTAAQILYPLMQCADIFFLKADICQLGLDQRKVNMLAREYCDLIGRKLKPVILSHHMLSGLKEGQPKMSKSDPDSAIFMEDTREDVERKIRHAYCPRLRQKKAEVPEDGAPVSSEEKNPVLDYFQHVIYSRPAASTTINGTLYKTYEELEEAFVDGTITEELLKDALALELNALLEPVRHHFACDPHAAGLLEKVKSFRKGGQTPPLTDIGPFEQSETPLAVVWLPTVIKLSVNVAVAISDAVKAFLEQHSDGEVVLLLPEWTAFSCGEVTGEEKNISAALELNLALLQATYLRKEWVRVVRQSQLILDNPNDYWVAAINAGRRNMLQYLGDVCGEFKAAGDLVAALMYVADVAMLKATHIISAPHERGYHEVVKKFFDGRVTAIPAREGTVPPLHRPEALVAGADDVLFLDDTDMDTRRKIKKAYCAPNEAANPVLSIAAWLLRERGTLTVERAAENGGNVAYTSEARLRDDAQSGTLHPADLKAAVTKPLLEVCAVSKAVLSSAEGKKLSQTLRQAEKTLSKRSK
Description: Trypanosoma cruzi tyrosyl tRNA synthetase (TcYRS) _High Tyrosine SOP. Note: in the data most compounds retested in dose-response had high values. The experiment is classed as functional. The conditions noted are these: 30 µM.

In experiment [8] the target is T4, Tyrosyl-tRNA synthetase, putative (Trypanosoma cruzi (strain CL Brener)). Description: Trypanosoma cruzi tyrosyl tRNA synthetase (TcYRS) SOP. The class given is functional. Conditions: 30 µM.
Experiment [9] deals with Chromo domain-containing protein 1 (Saccharomyces cerevisiae (strain ATCC 204508 / S288c) (Baker's yeast)) (UniProt P32657). Description: ScCHD-1 Enzyme Inhibition Assay. Note: in the data most compounds retested in dose-response had high values. Conditions: 30 µM. The experiment is classed as functional.
Chain of Chromo domain-containing protein 1 (Saccharomyces cerevisiae (strain ATCC 204508 / S288c) (Baker's yeast)) (P32657 whole entry, the tested form may be a part): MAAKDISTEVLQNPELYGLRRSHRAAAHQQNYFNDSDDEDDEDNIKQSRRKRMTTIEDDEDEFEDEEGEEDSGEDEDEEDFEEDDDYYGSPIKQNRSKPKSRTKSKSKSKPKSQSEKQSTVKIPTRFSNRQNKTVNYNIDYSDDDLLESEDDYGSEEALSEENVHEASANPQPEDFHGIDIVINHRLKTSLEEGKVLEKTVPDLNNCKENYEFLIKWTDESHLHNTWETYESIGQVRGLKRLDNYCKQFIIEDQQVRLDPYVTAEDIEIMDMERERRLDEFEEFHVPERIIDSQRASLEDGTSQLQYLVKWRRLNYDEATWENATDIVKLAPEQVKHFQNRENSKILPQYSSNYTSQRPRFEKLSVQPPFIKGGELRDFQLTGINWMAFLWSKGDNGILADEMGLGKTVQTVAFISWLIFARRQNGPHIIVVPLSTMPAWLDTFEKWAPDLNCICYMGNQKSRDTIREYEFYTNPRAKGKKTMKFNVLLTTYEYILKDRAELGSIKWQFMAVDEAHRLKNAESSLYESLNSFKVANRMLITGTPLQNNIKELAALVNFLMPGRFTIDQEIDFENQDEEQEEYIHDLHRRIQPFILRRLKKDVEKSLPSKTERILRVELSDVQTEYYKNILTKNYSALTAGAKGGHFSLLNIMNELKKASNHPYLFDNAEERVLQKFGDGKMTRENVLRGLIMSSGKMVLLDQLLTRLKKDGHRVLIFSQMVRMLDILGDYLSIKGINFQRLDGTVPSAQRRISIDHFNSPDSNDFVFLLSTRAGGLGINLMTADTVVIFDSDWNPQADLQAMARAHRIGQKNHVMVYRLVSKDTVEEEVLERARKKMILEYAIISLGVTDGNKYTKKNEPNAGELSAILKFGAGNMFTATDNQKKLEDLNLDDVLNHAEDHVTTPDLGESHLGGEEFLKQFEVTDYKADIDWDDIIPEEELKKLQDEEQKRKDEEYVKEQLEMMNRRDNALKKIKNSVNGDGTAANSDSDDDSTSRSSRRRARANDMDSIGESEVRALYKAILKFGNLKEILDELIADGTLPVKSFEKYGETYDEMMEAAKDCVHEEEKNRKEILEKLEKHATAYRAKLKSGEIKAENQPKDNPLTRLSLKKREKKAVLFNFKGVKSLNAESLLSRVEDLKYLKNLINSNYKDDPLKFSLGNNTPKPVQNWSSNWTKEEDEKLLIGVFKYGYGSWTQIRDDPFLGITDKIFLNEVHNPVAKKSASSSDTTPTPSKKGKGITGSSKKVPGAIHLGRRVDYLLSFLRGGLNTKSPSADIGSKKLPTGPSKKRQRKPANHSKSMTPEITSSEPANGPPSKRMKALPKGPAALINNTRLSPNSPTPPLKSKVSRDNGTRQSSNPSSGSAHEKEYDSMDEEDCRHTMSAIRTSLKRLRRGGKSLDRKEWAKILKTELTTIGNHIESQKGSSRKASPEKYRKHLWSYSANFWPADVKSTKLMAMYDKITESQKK

Drawing on ChEMBL document CHEMBL3988442, “University of Dundee, Small-Polar-MMV Screening Library” (2021), this text covers Percent Effect for eleven molecules.

For some of these results: Entries with a potency or affinity are not part of this list.

Chain of Protein translocase subunit SecA (Escherichia coli (strain K12)) (P10408 whole entry): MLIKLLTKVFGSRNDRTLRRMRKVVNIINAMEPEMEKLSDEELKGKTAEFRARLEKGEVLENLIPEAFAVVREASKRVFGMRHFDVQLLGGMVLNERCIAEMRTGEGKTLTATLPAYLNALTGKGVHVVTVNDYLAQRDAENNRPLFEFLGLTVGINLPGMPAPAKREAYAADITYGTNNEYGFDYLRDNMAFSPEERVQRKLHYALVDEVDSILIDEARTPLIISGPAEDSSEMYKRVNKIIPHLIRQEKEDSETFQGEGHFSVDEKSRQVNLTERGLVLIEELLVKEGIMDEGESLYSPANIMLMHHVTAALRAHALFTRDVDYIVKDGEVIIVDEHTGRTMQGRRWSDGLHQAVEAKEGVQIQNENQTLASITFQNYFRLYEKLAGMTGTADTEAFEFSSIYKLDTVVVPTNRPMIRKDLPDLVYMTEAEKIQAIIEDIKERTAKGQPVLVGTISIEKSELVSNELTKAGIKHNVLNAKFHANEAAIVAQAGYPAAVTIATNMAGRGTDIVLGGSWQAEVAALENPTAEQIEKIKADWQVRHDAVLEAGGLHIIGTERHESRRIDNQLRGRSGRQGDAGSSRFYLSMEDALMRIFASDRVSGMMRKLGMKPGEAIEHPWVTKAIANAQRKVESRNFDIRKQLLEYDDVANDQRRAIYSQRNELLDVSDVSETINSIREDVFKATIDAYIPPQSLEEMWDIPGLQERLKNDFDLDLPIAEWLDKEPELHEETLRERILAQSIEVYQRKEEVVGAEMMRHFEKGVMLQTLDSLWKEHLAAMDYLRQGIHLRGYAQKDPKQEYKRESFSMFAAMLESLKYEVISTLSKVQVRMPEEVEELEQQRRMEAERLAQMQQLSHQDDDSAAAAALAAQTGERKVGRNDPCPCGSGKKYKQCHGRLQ
Chain of Sialic acid-binding Ig-like lectin 9 (Homo sapiens) (Q9Y336 whole entry): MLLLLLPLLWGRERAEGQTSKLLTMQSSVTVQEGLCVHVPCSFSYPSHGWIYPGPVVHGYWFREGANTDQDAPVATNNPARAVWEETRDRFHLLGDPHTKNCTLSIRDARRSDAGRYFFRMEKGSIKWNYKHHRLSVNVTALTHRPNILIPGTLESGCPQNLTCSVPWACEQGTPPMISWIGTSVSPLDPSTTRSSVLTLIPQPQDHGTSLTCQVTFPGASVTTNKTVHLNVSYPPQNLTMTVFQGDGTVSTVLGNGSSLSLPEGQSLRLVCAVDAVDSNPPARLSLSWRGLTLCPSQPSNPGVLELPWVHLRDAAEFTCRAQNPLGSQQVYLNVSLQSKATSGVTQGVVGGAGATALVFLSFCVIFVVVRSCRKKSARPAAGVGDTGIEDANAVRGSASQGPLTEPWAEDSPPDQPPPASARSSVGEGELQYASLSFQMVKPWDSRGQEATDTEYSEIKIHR

With `CCc1cnc(CN(C)C2CCN(CCS(C)(=O)=O)C2)o1` (stereo unspecified), the Percent Effect in [1] is -1.6%; in [2] it was -1.39%; in [3] it was -3.86%; in experiment [4], -4.8%; in the experiment on Trypanosoma cruzi, -5.54%; in experiment [5], 2.21%. Further, the Percent Effect in experiment [6] is 3.51%; in the experiment listed under Homo sapiens, -7.25%; in experiment [7] it was 0%; in experiment [8], 2.56%; in experiment [9] it was 0.436%.

As for `Cn1cc(CN2CCN(Cc3nccn3C)CC2)cn1`, the Percent Effect was 1.49% in experiment [1]; 10.8% in experiment [2]; 7.76% in experiment [3]; -5.51% in [4]; -8.31% with Trypanosoma cruzi; -1.24% in experiment [5]. Further, the Percent Effect in experiment [6] is 7.12%; in the experiment listed under Homo sapiens, 43.3%; in [7], 0%; in experiment [8] it was 1.24%; in experiment [9], -4.77%.

In the case of `CCC1=N[C@@]2(CC[C@@H]3CN(CC(=O)N(C)C)C[C@@H]32)C(=O)N1CC1CC1`, the Percent Effect in [1] is -0.889%; in experiment [2], 6.67%; in experiment [3] it was 3.24%; in experiment [4], -0.307%; with Trypanosoma cruzi, -6.88%; in experiment [5], -12.2%. The Percent Effect in experiment [6] was 17.2%; in the experiment filed under Homo sapiens it was 4.45%; in [7], 0%; in experiment [8] it was 10.3%; in experiment [9], -7.25%.

For `CN(CC1(O)CCCN(CCC2CCCCC2)C1=O)C1CCOCC1` (stereo unspecified), the Percent Effect in experiment [1] is -5.39%; in experiment [2], 10.7%; in experiment [3], -4.88%; in experiment [4], 15.6%; in the experiment on Trypanosoma cruzi, 7.5%; in [5] it was 6.77%. For the same molecule, the Percent Effect in [6] is 6.8%; in the experiment listed under Homo sapiens it was 6.58%; in experiment [7], 4.92%; in experiment [8], 13.6%; in experiment [9], -3.45%.

For the molecule `CNS(=O)(=O)c1cccc(CNc2cc(C(F)(F)F)ccn2)c1`, the Percent Effect in experiment [1] was -7.14%; in experiment [2] it was 5.41%; in experiment [3], 12.6%; in experiment [4], -1.96%; with Trypanosoma cruzi, -6.13%; in experiment [5], 5.21%. The Percent Effect is 0.54% in [6]; 38.2% in the experiment listed under Homo sapiens; 4.43% in experiment [7]; 3.7% in experiment [8]; -1.45% in [9].

Consider `O=C1CC(c2ccccc2)c2snc(C(=O)O)c2N1` (stereo unspecified), for which the Percent Effect in experiment [1] is -3.07%; in experiment [2] it was 6.67%; in experiment [3] it was -2.59%; in experiment [4] it was -2.64%; in the experiment with Trypanosoma cruzi, 2.95%; in experiment [5], 20.9%. For the same molecule, the Percent Effect is 29.4% in [6]; 1.29% in the experiment listed under Homo sapiens; 3.17% in experiment [7]; 7.69% in experiment [8]; -12% in experiment [9].

Regarding `CC(C)c1nc(C2CCCN2CCc2ccncc2)no1` (stereo unspecified), the Percent Effect was -3.81% in experiment [1]; 0% in experiment [2]; 6.93% in experiment [3]; -0.839% in [4]; -2.25% with Trypanosoma cruzi; -0.356% in experiment [5]. The Percent Effect in experiment [6] was 13%; in the experiment filed under Homo sapiens it was 27%; in experiment [7], 2.91%; in [8], -4.88%; in [9] it was -0.507%.

`CN1CCN(C(=O)c2cnc3c(cnn3C3CCCC3)c2)CC1`: the Percent Effect in [1] is -5.03%; in [2], 12.7%; in experiment [3], -2.67%; in experiment [4], -0.596%; with Trypanosoma cruzi, 8.78%; in experiment [5] it was 5.7%. Also, the Percent Effect is 1.72% in experiment [6]; -7.07% in the experiment listed under Homo sapiens; 5.42% in experiment [7]; 16.5% in experiment [8]; -5.9% in experiment [9].

Turning to `CCCNC(=O)Cn1nc(C(C)C)c2cnn(C(C)(C)C)c2c1=O`, the Percent Effect is -3.37% in [1]; 5.48% in [2]; -13.9% in experiment [3]; 4.27% in [4]; -0.392% in the experiment on Trypanosoma cruzi; 2.27% in [5]. The Percent Effect in experiment [6] was 16.1%; in the experiment listed under Homo sapiens, 5.42%; in experiment [7] it was 8.6%; in experiment [8], 15%; in [9], -5.95%.

As for `Cc1nnc2n1CCN(C(=O)c1cc(C)n(-c3ccccn3)c1C)C2`, the Percent Effect was -5.88% in experiment [1]; 13.2% in experiment [2]; -9.47% in experiment [3]; 3.77% in experiment [4]; -1.03% with Trypanosoma cruzi; 3.6% in experiment [5]. In addition, the Percent Effect in experiment [6] was 17%; in the experiment filed under Homo sapiens, 4.26%; in experiment [7], 4.43%; in experiment [8] it was 13.6%; in [9] it was 2.79%.

Consider `Cc1nc(Nc2ncccn2)cc(C2CCCN2CC(C)C)n1` (stereo unspecified), for which the Percent Effect in experiment [1] was -6.07%; in experiment [2], 5.33%; in experiment [3], 4.6%; in experiment [4], -0.413%; in the experiment on Trypanosoma cruzi, -1.38%; in experiment [5] it was -2.56%. Moreover, the Percent Effect was -1.5% in [6]; 0.824% in the experiment listed under Homo sapiens; 2.13% in [7]; 6.41% in [8]; -1.78% in [9].
